Assay results as given in PubChem BioAssay (EPA / NIEHS).
Records with an inconclusive call do not appear. Activity calls are given as the source filed them. How the source made its calls: active means hit-call score of the fitted dose curve at least 0.9, where 1 is the maximum; inconclusive means response in the unintended direction; inactive means score below 0.9.

Target: human Vitamin D Receptor (VDR), VDR (gene 7421) (UniProt P11473)
Experiment: ATG_VDR_TRANS: Attagene TRANS-FACTORIAL HepG2 Assay for human Vitamin D Receptor (VDR) (AID 2283022)
How it was run: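 Multiplexed TRANS reporter in HepG2; 24 h treatment; reporter mRNA by RT-PCR plus capillary electrophoresis; upregulation scored relative to DMSO.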

human Vitamin D Receptor (VDR), VDR (gene 7421), sequence (P11473 whole entry, looked up): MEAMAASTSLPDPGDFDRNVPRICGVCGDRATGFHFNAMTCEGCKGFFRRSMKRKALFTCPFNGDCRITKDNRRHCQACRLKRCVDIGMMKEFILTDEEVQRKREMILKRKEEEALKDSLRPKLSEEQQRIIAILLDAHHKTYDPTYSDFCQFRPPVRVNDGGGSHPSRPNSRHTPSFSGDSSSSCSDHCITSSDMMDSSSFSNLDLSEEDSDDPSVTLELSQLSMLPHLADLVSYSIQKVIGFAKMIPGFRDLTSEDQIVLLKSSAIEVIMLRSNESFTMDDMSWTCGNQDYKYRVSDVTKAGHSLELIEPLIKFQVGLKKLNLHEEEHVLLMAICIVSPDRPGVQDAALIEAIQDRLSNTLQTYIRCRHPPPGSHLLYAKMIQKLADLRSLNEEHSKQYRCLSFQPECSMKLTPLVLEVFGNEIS

Row | Compound | outcome
1 | CC1(C)C(=O)N(CO)C(=O)N1CO | inactive
2 | CCC1COC(=O)O1 (stereo not given) | inactive
3 | C[Si](C)(C)N[Si](C)(C)C | inactive
4 | COc1ccc(-c2coc3cc(O)cc(O)c3c2=O)cc1 | inactive
5 | CC(=O)/C=C/C1C(C)=CCCC1(C)C (stereo not given) | inactive
6 | CC1CCC(C(C)(C)S)C(=O)C1 (stereo not given) | inactive
7 | Cc1cc(C)c(C=O)c(C)c1 | inactive
8 | C=CC(C)(CCC=C(C)C)OC(=O)C=Cc1ccccc1 (stereo not given) | inactive
9 | CCCCCCCCCCCCCC(=O)OC(C)C | inactive
10 | O=c1c(O)c(-c2ccc(O)cc2O)oc2cc(O)cc(O)c12 | inactive
11 | C=CC(=O)OCCCCCCCCCC | inactive
12 | C=C(C)C(=O)OCCOC(=O)C(=C)C | inactive
13 | CCCCOC(=O)CCC(C)=O | inactive
14 | CC(C)CCOCc1ccccc1 | inactive
15 | c1ccc2cnccc2c1 | inactive
16 | CCc1cccc(CC)c1 | inactive
17 | CCCCCCCCCC[N+](C)(CCCCCCCCCC)CCC[Si](OC)(OC)OC | inactive
18 | O=C(O)CCC(=O)O | inactive

Row | Compound | outcome
19 | Cc1c[nH]c(=O)[nH]c1=O | inactive
20 | CC(=O)OC1CCCCC1 | inactive
21 | CCCCOCC(C)O (stereo not given) | inactive
22 | CC(C)OC(=O)c1ccccc1 | inactive
23 | CC(=O)CCC=C(C)C | inactive
24 | CC(=O)C(C)C | inactive
25 | Cc1cccc(C(C)(C)C)c1O | inactive
26 | CC(=O)OCC=C(C)C | inactive
27 | CCC(C)c1ccccc1 (stereo not given) | inactive
28 | CC(C)c1cc(C(C)C)cc(C(C)C)c1 | inactive
29 | N#Cc1ccc(C(c2ccc(C#N)cc2)n2cncn2)cc1 | inactive
30 | C=C[C@@]1(C)CC(=O)[C@]2(O)[C@@]3(C)[C@@H](O)CCC(C)(C)[C@@H]3[C@H](O)[C@H](OC(C)=O)[C@@]2(C)O1 | inactive
31 | CC(=O)OC(C)c1ccccc1 (stereo not given) | inactive
32 | CC(=O)OCc1ccccc1 | inactive
33 | CCCCOCCOCCOC(C)=O | inactive
34 | COC(=O)CC(C)CCC=C(C)C (stereo not given) | inactive
35 | CCCCCCCCCC(C)=O | inactive
